Compound activity: PubChem, National Center for Advancing Translational Sciences (NCATS)
Compounds with a hit are over-represented: about 7.3% of the library has one in this group of screens.
NPC1 promoter act: activates the NPC1 promoter. Huh7 NPC1 promoter luciferase reporter, 24 h. Potency, µM (highest dose often 9.22 µM), for the others: at the highest dose activation, most hits filed as activators. 320,000 tested, 2.4% active. AID 485313; note: % of control where 0% means no effect; nearly all actives have a fitted effect of over 60% in size
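Readout is luciferase luminescence, reflecting NPC1 promoter activation in stably transfected Huh7 cells after 24 h compound exposure at 37 °C in reduced-serum medium with 10% FBS.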
ELG1 genotox: induces genotoxicity in HEK293T cells with luciferase-tagged ELG1. HEK293T ELG1-luciferase reporter, luminescence, 16 h. Potency, µM (top dose mostly 46 µM), for inactives: top-dose activity change, positive = activation, hits mostly activators. 330,000 tested, 1.3% active; note: % of control where 0% means no effect; nearly all actives have a fitted effect of over 60% in size
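Step 1: seed 2,000 HEK293T ELG1-luciferase cells per well. Step 2: add compound or DMSO, incubate 16 hr at 37 °C. Step 3: ONE-Glo, 30 min at room temperature, read luminescence.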
FLuc modulator: firefly luciferase modulation, counter-screen for miR-21 project; P08659; purified FLuc, Km substrates, luminescence inhibition; Potency, µM (titrated, usually from 57.5 µM), for inactives: top-dose activity change, negative = inhibition, most hits filed as inhibitors; 360,000 tested, 6.9% active;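 note: plate controls were vehicle for no effect and reference inhibitor for full effect; nearly all actives have a fitted effect of over 55% in size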
Target sequence (P08659 whole entry, looked up): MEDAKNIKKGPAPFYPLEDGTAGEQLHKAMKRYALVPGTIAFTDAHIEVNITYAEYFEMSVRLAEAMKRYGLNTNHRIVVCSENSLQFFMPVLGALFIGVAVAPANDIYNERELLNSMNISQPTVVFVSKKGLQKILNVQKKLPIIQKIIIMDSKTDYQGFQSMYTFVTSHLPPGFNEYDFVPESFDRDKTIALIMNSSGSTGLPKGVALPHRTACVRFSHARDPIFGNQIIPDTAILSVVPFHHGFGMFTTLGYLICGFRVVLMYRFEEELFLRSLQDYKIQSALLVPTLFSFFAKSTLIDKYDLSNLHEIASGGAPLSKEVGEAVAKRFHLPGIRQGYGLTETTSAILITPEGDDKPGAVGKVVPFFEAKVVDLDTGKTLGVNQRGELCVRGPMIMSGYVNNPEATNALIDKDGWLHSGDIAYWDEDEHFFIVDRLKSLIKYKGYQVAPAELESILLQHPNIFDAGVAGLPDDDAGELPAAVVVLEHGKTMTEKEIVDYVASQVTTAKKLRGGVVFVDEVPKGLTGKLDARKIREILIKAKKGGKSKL
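Purified P. pyralis luciferase (10nM final) with 10uM D-luciferin and 10uM ATP (Km levels) in 50mM Tris acetate pH 7.5, 10mM Mg acetate, 0.01% Tween-20, 0.05% BSA; qHTS 6-point titration, ~60 µM downward; luminescence read.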
Rab9 promoter act: Rab9 promoter activation | Huh7 Rab9 promoter-luciferase reporter, luminescence, 24 h | Potency, µM (titrated, usually from 9.22 µM), for the others: top-dose activation, negative = inhibition, hits mostly activators | 320,000 tested, 2.8% active; note: % of control where 0% means no effect; nearly all actives have a fitted effect of over 60% in size
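Promoter activation is measured as luciferase luminescence in Huh7 cells stably transfected with a Rab9 promoter–luciferase construct, following 24 h compound exposure at 37 °C and 10 min reagent incubation at ambient temperature.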
SMN2 splice up: SMN2 splice variant enhancement; Potency, µM (titrated, usually from 46.1 µM), without a hit: at the highest dose activity change, positive = activation, hits mostly activators; AID 1458; HEK293 SMN2-luciferase splicing reporter, luminescence, 30-36 h; 210,000 tested, 2.8% active; note: % of control where 0% means no effect; nearly all actives have a fitted effect of over 55% in size
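HEK293 cells carry an SMN2 […]–luciferase reporter in which exon 7 inclusion puts luciferase in frame. Cells were plated 10-12 h before compound addition, then incubated 30-36 h at 37C. ONE-Glo luminescence was read; sodium butyrate at 4.5 mM final served as control.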
KinaseGlo FLuc: counter-screen: inhibitors of Kinase-Glo firefly luciferase. Potency, µM (series often up to 38.3 µM), for the others: top-dose activity change, negative = inhibition, most hits filed as inhibitors. AID 1379. 200,000 tested, 0.28% active. Kinase-Glo luciferase, ATP luminescence, 8 min; note: % is set by controls: 0 for no effect and ±100 for the full control effect; nearly all actives have a fitted effect of over 60% in size
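Recombinant Kinase-Glo luciferase, 10 uM ATP (linear range), luciferin; imidazole pH 7.2 / KCl / MgCl2 / Tween / BSA buffer; 8 min RT; luminescence.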
* hit, by the source's call; ? = inconclusive; . = not tested or not shown; [ ] = dose if it differs, or a comment. Calls come from the whole dose curve; as a rule, active = well fitted curve in the direction sought with a large enough effect; inconclusive = small, poorly fitted or top-dose-only effect, or another doubt; inactive = no such curve, though single readings can be large; an effect the other way counts as inactive or inconclusive. Potency is the fitted concentration of half-maximal effect.

SMILES | NPC1 promoter act | ELG1 genotox | FLuc modulator | Rab9 promoter act | SMN2 splice up | KinaseGlo FLuc
CCc1ccc(NCc2nc3ccccc3c(=O)[nH]2)cc1 | ? | 3.26µM* | 10.7µM* | 2.82µM* | 10µM* | 3.7%
O=C(NC1=NCCS1)c1cc2ccccc2o1 | 0.316µM* | 2.31µM* | 1.2µM* | 0.355µM* | 3.98µM* | ?
Cc1ccc(/C=C/c2nc3ccccc3c(=O)[nH]2)cc1 | 0.501µM* | ? | 0.151µM* | 0.355µM* | . | .
COc1ccc(NC(=O)N2CCc3c(sc4c3CCCC4)C2c2ccc(F)cc2)cc1 (stereo not drawn) | . | . | -3.6% | . | . | .
O=C(Nc1ccc(SC(F)F)cc1)c1ccc2nccnc2c1 | ? | -0.1% | 10.7µM* | 22.6% | -5.6% | 0.2%
CCOC(=O)c1sc(=NC(=O)c2cccc(C)c2)n(C)c1C | ? | ? | ? | 2µM* | 10µM* | -4.7%
CC(=O)Nc1ccc(CN2CCCCCCC2)cc1 | 1.3% | 1.1% | -1.4% | 0.9% | 11.9% | 1.1%
Oc1nc(Nc2cccc(Cl)c2)sc1/C=C1\C=Nc2ccccc21 | 7.8% | -3.6% | ? | 7.8% | . | .
Cc1ccc(CCNC(=O)CCn2nc(-c3ccc(Cl)cc3)ccc2=O)cc1 | . | . | 0.1% | . | . | .
COc1ccc(C)c2sc(NC(=O)c3ccc(S(=O)(=O)N4CCCCC4)cc3)nc12 | . | . | -2.7% | . | . | .
Cc1cc(/C=C(\C#N)c2nnc(N3CCOCC3)n2-c2ccccc2)c(C)n1-c1ccccc1 | -0.4% | 1.1% | 16.9µM* | -7.0% | -17.6% | 1.2%
O=C(Nc1ccsc1C(=O)O)c1ccccc1 | 5.6% | 12.0% | 23.9µM* | 12.1% | . | .
Cc1ccc2nc(-c3ccc(NC(=O)CNC4CC4)cc3)sc2c1 | 0.631µM* | ? | 2.69µM* | 0.282µM* | 2.24µM* | -1.0%
CCCCN(C(=O)C1CCC(CNS(=O)(=O)c2cccc3nsnc23)CC1)c1ccccc1 (stereo not drawn) | . | . | 0.1% | . | -41.2% | .
Cc1ccc(-c2nnn(CC(=O)O)n2)cc1 | -3.2% | 2.8% | -10.0% | -10.8% | -14.8% | 3.1%
Cc1cc(-c2nc3ncccc3o2)ccc1N | ? | ? | 16.9µM* | ? | 11.2µM* | -24.6%
CCOc1ccc(-c2cc(CCCC(=O)NCc3ccco3)no2)cc1 | 6.1% | 10.4% | 3.38µM* | -5.5% | 10.2% | -0.5%
CCOC(=O)c1cc(C)n(CC2CCC(C(=O)Nc3ccc(OC)cc3)CC2)c1C (stereo not drawn) | . | . | -3.7% | . | . | .
O=C(O)[C@@H](O)c1ccc(F)cc1 | . | . | . | . | -9.3%[9.22 µM] | -5.6%[7.66 µM]
CC(CNC(=O)c1ccc(Cn2c(SCc3ccccc3)nc3cccnc32)cc1)c1ccccc1 (stereo not drawn) | . | . | 4.78µM* | . | . | .
COc1ccc(OC)c(CNS(=O)(=O)c2cc(-c3onc(C)c3C)ccc2C)c1 | . | . | -3.8% | . | . | .
Cc1ccc(NC(=O)CCNS(=O)(=O)c2ccc3c(c2)CCN3C(=O)C2CC2)c(Cl)c1 | . | . | -0.8% | . | . | .
Cn1ncc([N+](=O)[O-])c1C(=O)Nc1ccc(Cl)cc1 | -3.2% | -2.9% | 1.2% | 5.8% | . | .
CCOc1ccc2nc(NS(=O)(=O)Cc3ccccc3)sc2c1 | -20.0% | 20.6µM* | 26.9µM* | 12.0% | 5.0% | 0.9%
O=C(Nc1ccc2nc(-c3cccnc3)[nH]c2c1)C1CCCCC1 | 8.1% | 1.0% | 12µM* | 14.1% | 4.0% | -3.1%
SMILES | NPC1 promoter act | ELG1 genotox | FLuc modulator | Rab9 promoter act | SMN2 splice up | KinaseGlo FLuc
CC(=O)Nc1ccc(/C=N/Nc2nc3ccccc3s2)cc1 | 0.708µM* | 2.59µM* | 0.953µM* | 0.447µM* | . | .
COc1ccc(C(=S)Nc2ccc(C)cc2)cc1 | 2µM* | 29.2% | 2.39µM* | 2.82µM* | 17.8µM* | -2.2%
CC(=O)c1cccc(NC(=O)c2ccc(CN3CCc4ccccc4C3)cc2)c1 | -2.3% | 10.5% | ? | -17.2% | . | .
Cc1ccc(C(=O)Nc2nnc(C3CCCCC3)s2)o1 | 1.78µM* | 3.66µM* | 9.53µM* | 3.98µM* | 11.2µM* | -5.3%
CC(=O)c1ccc(N2C(=O)N(Cc3cccc(C(F)(F)F)c3)c3ccccc3S2(=O)=O)cc1 | . | . | -2.1% | . | . | .
Cc1cc(C(=O)COC(=O)c2ccc[nH]c2=O)c(C)n1-c1ccccc1 | 0.316µM* | 0.82µM* | 1.69µM* | 0.282µM* | 2.51µM* | -5.3%
CC(C)(C)C(=O)NCC12C=CC(O1)C1C(=O)N(c3ccccc3)C(=O)C12 (stereo not drawn) | -4.4% | -0.6% | 1.6% | -0.2% | -18.6% | 3.7%
